Measurements from PubChem BioAssay (NCI).
About 79,000 compounds went through this panel and 15% of them were active in at least one assay; those are over-represented in the sample as a whole. Unmarked numbers belong to inactive results. Activity calls are given as the source filed them. Cut-off read from the data, not from the text of the source: active = growth inhibition above about 70%; inactive = the rest.

Assay: NCI Yeast Anticancer Drug Screen. Data for the mgt1 strain (AID 153)
Conditions: S. cerevisiae mgt1 mutant growth inhibition, stronger effect = higher value
Protocol: Growth inhibition of yeast strains with defined genetic alterations is measured as a screen for potential anti-cancer activity. Selected strains with alterations in DNA damage repair or cell cycle control were exposed to compounds and growth inhibition was measured relative to vehicle treated controls. The strain used in this assay is mgt1

SMILES	growth inhibition (at 1.2 µM) [%]	growth inhibition (at 3.7 µM)	growth inhibition (at 11.0 µM)	growth inhibition (at 33.0 µM)	growth inhibition (at 100.0 µM)
C/C(=N\O)C1CC2C=C(C#N)C1N(Cc1ccccc1)C2 (stereo not given)	-5	-4%	-5%	-3%	-1%
c1ccc(-c2nc3cccnc3s2)cc1	1	-2%	-1%	-10%	-11%
O=C(c1cc(Br)ccc1O)c1cc(Br)ccc1O	38	95% (active)	99% (active)	100% (active)	100% (active)
CC(C)/C(Cl)=N\OC(=O)Nc1cccc(Cl)c1	-1	-3%	12%	-26%	0%
CCCCc1cc(O)ccc1O	-4	-1%	1%	0%	10%
COc1ccc2sc3cccc(NCCN(C)C)c3c(=O)c2c1	-1	-3%	-4%	-3%	15%
O=C(N=Nc1ccccc1Cl)NNc1ccccc1Cl	-5	-5%	3%	-18%	-2%
O=[n+]1c2ccc(Cl)cc2n([O-])c2ccc(Cl)cc21	-3	-1%	2%	5%	10%
